Assay results taken from PubChem BioAssay (NCATS).
Inconclusive results are not listed. The source made the active and inactive calls. Calls come from the whole dose curve; as a rule, active = well fitted inhibition curve with a large enough effect; inconclusive = small, poorly fitted or top-dose-only effect; inactive = flat fitted curve, though single readings scatter.

What was measured:
Test in all cases: qHTS profiling for inhibitors of Plasmodium falciparum proliferation (AID 504749); note: nearly all actives have a fitted effect of over 60% in size
Details in all cases: P. falciparum in erythrocytes, SYBR Green DNA, 72 h; series mostly up to 12.8 µM
CP265 = test system: CP265
Procedure, shortened: (§1)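 P. falciparum-infected erythrocytes (0.3% parasitemia, 2.5% hematocrit) incubated with compound 72 h at 37 C, 5% CO2. Parasite DNA detected by SYBR Green after lysis, overnight at room temperature; normalised to 0.29 uM artemisinin and DMSO.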

CP266 = test system: CP266
Procedure, shortened: as §1

CP268 = test system: CP268
Procedure, shortened: as §1

CP269 = test system: CP269
Procedure, shortened: as §1

CP286 = test system: CP286
Procedure, shortened: as §1

CP291 = test system: CP291
Procedure, shortened: as §1

CP297 = test system: CP297
Procedure, shortened: as §1

CP305 = test system: CP305
Procedure, shortened: as §1

CP315 = test system: CP315
Procedure, shortened: as §1

CP325 = test system: CP325
Procedure, shortened: as §1

CP329 = test system: CP329
Procedure, shortened: as §1

CP335 = test system: CP335
Procedure, shortened: as §1

DFO2036 = test system: DFO2036
Procedure, shortened: as §1

DIV17 = test system: DIV17
Procedure, shortened: as §1

DIV30 = test system: DIV30
Procedure, shortened: as §1

Dd2 = test system: Dd2
Procedure, shortened: as §1

ECU = test system: ECU
Procedure, shortened: as §1

FAB9 = test system: FAB9
Procedure, shortened: as §1

GB4 = test system: GB4
Procedure, shortened: as §1

HB3 = test system: HB3
Procedure, shortened: as §1

ICS = test system: ICS
Procedure, shortened: as §1

JCK = test system: JCK
Procedure, shortened: as §1

N140 = test system: N140
Procedure, shortened: as §1

P93_24 = test system: P93_24
Procedure, shortened: as §1

P94_40 = test system: P94_40
Procedure, shortened: as §1

PAD = test system: PAD
Procedure, shortened: as §1

PC15 = test system: PC15
Procedure, shortened: as §1

PC26 = test system: PC26
Procedure, shortened: as §1

PC49 = test system: PC49
Procedure, shortened: as §1

SC27B = test system: SC27B
Procedure, shortened: as §1

TAB109 = test system: TAB109
Procedure, shortened: as §1

TAB113 = test system: TAB113
Procedure, shortened: as §1

TAB165 = test system: TAB165
Procedure, shortened: as §1

W2 = test system: W2
Procedure, shortened: as §1

Measured: Potency

Nc1nc(NC2CC2)c2ncn([C@H]3C=C[C@@H](CO)C3)c2n1
inactive: all assays above
